In PubChem BioAssay (NCI) one finds growth data, which are given here for 40 compounds.

About 83,000 compounds went through this panel and 20% of them were active in at least one assay; those are over-represented in the sample as a whole.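 Percent growth is the endpoint: 0 to 100 indicates growth inhibition (40 means 60% inhibition), 0 means no net growth, and negative values indicate cell death.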 Calls of active or inactive are those of the source.

This experiment has as its system LOX IMVI melanoma. The experiment in a line: NCI-60 one-dose screen, 48 h (100 = growth as untreated, 0 = no growth, -100 = all killed). The following applies: 10 µM unless noted. As for the experimental part:
Growth inhibition of the LOX IMVI human tumor cell line is measured as a screen for anti-cancer activity. Cells are grown in 96 well plates and exposed to the test compound for 48 hours. Compounds are tested at a single concentration, which is 10^-5 M for most compounds. The reported endpoint is percent growth (GI% or GIPRCNT), where numbers from 0 - 100% represent growth inhibition, and numbers from -100% - 0 represent cell death. For example, a value of 40 represents 60% growth inhibition. A value of 0 means no net growth occurred over the course of the experiment. A value of -40 indicates 40% of cells at the beginning of the experiment died by the end of the experiment. A value of -100 means all cells are dead at the end of the experiment.
NCI-60 Human Tumor Cell Lines Screen was performed using the standard one-dose NCI protocol, which is described in more detail at https://dtp.cancer.gov/discovery_development/nci-60/default.htm.
Compounds with GIPRCNT values below 10 were considered active. Activity score was based on GIPRCNT using the following formula: […]
Score is 0 for GIPRCNT values of 100 or above, 50 for GIPRCNT values of 0, and 100 for GIPRCNT values of -100.
For the compound `CCCCCCCC/C=C\CCCCCCCCOc1cccc(CC(=O)NCC[N+](C)(C)C)c1`, the growth was 89% (inactive).

In the case of `Cc1ccc(S(=O)(=O)N2CCc3ccc(O)c4c3C2Cc2ccc3c(c2-4)OCO3)cc1` (stereo not given), the growth was 35.6% (inactive).

With `COc1nc2c(cc1S(=O)(=O)c1ccccc1)CCc1c-2cnn1-c1ccccc1`, the growth was 90% (inactive).

`Cc1nc2cc(Nc3nc(Nc4ccc(F)cc4)nc(N4CCCC4)n3)ccc2n1Cc1ccccc1`: the growth is -86% (active).

On to `NC(=O)c1cc(I)ccc1NC(=O)COc1ccc(Cl)cc1Cl`, for which the growth was 93.3% (inactive).

For the compound `O=C1C(N2CCOCC2)=Cc2cccc3cccc1c23`, the growth was 101% (inactive).

For `COc1ccc(-n2c(SCc3cc(OC)c(OC)c(OC)c3)nc3ccc(C)cc3c2=O)c(OC)c1`, the growth was 31.6% (inactive).

`O=[N+]([O-])c1cc2c(cc1Br)-c1ccccc1C2`: the growth is 88.8% (inactive).

As for `CCCCOC(=O)C1OC(Oc2ccc3c(C)cc(=O)oc3c2)[C@@H](OC(C)=O)C(OC(C)=O)C1OC(C)=O` (stereo not given in full), the growth is 94.5% (inactive).

As for `Cc1ccc(N=c2nc3sc4c(C)ccc(C)c4n3c(N)c2C#N)cc1`, the growth is 99.4% (inactive).

Regarding `Cc1nn(CC(=O)O)c2c1C(=O)CC(C)(C)C2`, the growth is 107% (inactive).

`CCN(C(=O)c1ccc2c3c(cccc13)C=C2)c1ccccc1`: the growth was 108% (inactive).

As for `C=C(C)CCCC(C)CC#N` (stereo not given), the growth is 99.2% (inactive).

As for `CCOC(=O)c1[nH]c2cc(Cl)ccc2c1[C@@H](C(=O)NC(C)(C)C)N(CC)C(=O)CCCCC#Cc1cccc2c1CN(C1CCC(=O)NC1=O)C2=O` (stereo not given in full), the growth is 8.52% (active).

As to `O=c1oc2ccccc2cc1-c1csc(N=Nc2c(O)[nH]c3ccc(Br)cc23)n1`, the growth was 99.9% (inactive).

Regarding `COc1cc(NC(=O)COc2ccccc2)c(C(N)=O)cc1OC`, the growth was 59.1% (inactive).

Consider `O=C(O)CCN1CCN(c2cccc(Cl)c2)CC1`, for which the growth is 110% (inactive).

`c1ccc2cc(Cn3c(-c4ccc5ccccc5c4)[n+](Cc4ccc5ccccc5c4)c4ccccc43)ccc2c1`: the growth was -98.8% (active).

Regarding `O=C(NCc1ccc(F)cc1)C1CN(c2ccc(Cl)cc2)N(c2ccc(Cl)cc2)C1=O` (stereo not given), the growth was 72.3% (inactive).

On to `CCOC(=O)c1cn2c3c(cc(F)cc3c1=O)C(CC)c1ccccc1C2` (stereo not given), for which the growth is 84.9% (inactive).

As for `COC(=O)[C@@H]1CCCN1C(=O)[C@@H]1CCCN1C(=O)[C@@H](Cc1c[nH]c2ccccc12)NC(=S)Nc1cc(C(F)(F)F)cc(C(F)(F)F)c1`, the growth was 23.3% (inactive).

In the case of `CON=C1C[C@]2(C[C@@H]3C[C@@H](C/C=C(\C)C[C@@H](C)/C=C/C=C4\CO[C@@H]5[C@H](O)C(C)=C[C@@H](C(=O)O3)[C@]45O)O2)O[C@H](/C(C)=C/C(C)C)[C@H]1C`, the growth is 55.3% (inactive).

With `COc1cc(/C=C2\C(=O)N(c3c(Cl)cccc3Cl)c3ccccc32)cc(OC)c1O`, the growth is 2.06% (active).

With `FC(F)(F)c1ccc2c(c1)n1cnnc1c1nncn21`, the growth is 108% (inactive).

In the case of `COC(=O)c1ccc(C(=O)Nc2ccccc2N)cc1`, the growth was 97.7% (inactive).

For the compound `Nc1nc(N)c(N=Nc2c(Br)cc(S(N)(=O)=O)cc2Br)c(N)n1`, the growth is 110% (inactive).

With `COc1ccc(/C=C(\C#N)c2ccc(OC)cc2)cc1`, the growth is 48.3% (inactive).

Regarding `COc1ccc(OC2=C(C#N)C(=N)N3c4ccccc4Sc4ccccc4C3N2)cc1` (stereo not given), the growth is 87.4% (inactive).

In the case of `COc1cc(/C=C/C(=O)CC(=O)/C=C/c2cc(Br)c(OC)c(OC)c2)cc(Br)c1OC`, the growth was 97.8% (inactive).

For `CCCCCCCCCCCCCCn1c2ccccc2c2c3c(c4c5cc(OC)ccc5oc4c21)C(=O)NC3=O`, the growth is 103% (inactive).

As to `FCOC(C(F)(F)F)C(F)(F)F`, the growth was 101% (inactive).

Regarding `COc1ccc(/C=C2\CN(Cc3cn(CCCNc4ccnc5cc(Cl)ccc45)nn3)C/C(=C\c3ccc(OC)c(OC)c3)C2=O)cc1OC`, the growth was -68.9% (active).

In the case of `CCN1CCN(C(=S)SCC(=O)Nc2nc3ccc(OC)cc3s2)CC1`, the growth is 91.3% (inactive).

For the compound `O=[N+]([O-])c1ccc(O)c2ncccc12`, the growth is 46.8% (inactive).

On to `c1ccc(-c2n(Cc3ccc4ccccc4n3)c3ccccc3[n+]2Cc2ccc3ccccc3n2)cc1`, for which the growth is -75.8% (active).

In the case of `CC1SC(c2ccc(Cl)cc2)N(CCc2cccs2)C1=O` (stereo not given), the growth is -85.2% (active).

`O=C1C=CC(=O)N1CCCCCCCCCCN1C(=O)C=CC1=O`: the growth is 42.9% (inactive).

Take `COc1cc(-c2nc3ccccc3o2)cc(CN2CCN(c3ccccc3)CC2)c1O`: the growth was 8.05% (active).

In the case of `Cc1nc(NN)c([N+](=O)[O-])c(NN)n1`, the growth is 111% (inactive).

For the compound `CC(=O)Nc1ccc(S(=O)(=O)N/N=C\c2ccc(Cl)c(Cl)c2)cc1`, the growth is 98.7% (inactive).
